JMJD2A Tudor: qHTS Assay for Inhibitors of JMJD2A-Tudor Domain. 390,000 compounds, 4.4% hits. Potency, µM (doses to about 114 µM), for inactives: at the highest dose activity change, negative = inhibition, actives largely listed as inhibitors. AID 504339, 2011. AlphaScreen JMJD2A-Tudor / H3K4me3 peptide binding; note: % is set by controls: 0 for no effect and ±100 for the full control effect; nearly all actives have a fitted effect of over 50% in size
L3MBTL1 block: qHTS Assay for the Inhibitors of L3MBTL1 | Potency, µM (top dose mostly 57.1 µM), inactives show at the highest dose activity, negative = inhibition, most hits filed as inhibitors | 230,000 compounds, 0.66% hits | AlphaScreen L3MBTL1–H3K9me1 peptide binding | Lethal(3)malignant brain tumor-like protein 1 (Homo sapiens), Q9Y468; note: % is set by controls: 0 for no effect and ±100 for the full control effect; nearly all actives have a fitted effect of over 60% in size
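L3MBTL1 50 nM + b-AHA-H3(1-15)K9me1 75 nM, 30 min RT; compound added, 30 min RT; streptavidin donor/Ni-chelate acceptor beads 10 ug/mL each final, 30 min RT dark; AlphaScreen read.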
HP1b binding inh: HTS for Inhibitors of HP1-beta Chromodomain Interactions with Methylated Histone Tails | Chromobox protein homolog 1 (Homo sapiens), P83916 | AlphaScreen HP1-beta / biotin-H3K9me3 peptide binding | Potency, µM (titrated, usually from 114 µM), inactives show top-dose activity change, negative = inhibition, most hits filed as inhibitors | 390,000 compounds, 0.56% hits; note: nearly all actives have a fitted effect of over 70% in size
Target sequence (P83916 whole entry, looked up): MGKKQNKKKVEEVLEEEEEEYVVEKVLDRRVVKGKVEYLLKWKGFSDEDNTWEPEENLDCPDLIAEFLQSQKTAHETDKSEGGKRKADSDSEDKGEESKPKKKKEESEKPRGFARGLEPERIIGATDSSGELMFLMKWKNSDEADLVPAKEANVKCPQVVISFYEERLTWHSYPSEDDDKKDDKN
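HP1-beta protein (50 nM final) preincubated 30 min at room temperature with biotinylated H3(1-18)K9me3 peptide (50 nM) in PBS pH 7.4, 0.01% Tween-20, then compound added for 30 min. AlphaScreen streptavidin donor/nickel chelate acceptor beads (10 ug/mL final), 30 min dark, luminescence read.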
Sfp inh: qHTS Assay for Inhibitors of Bacillus subtilis Sfp phosphopantetheinyl transferase (PPTase) | 4'-phosphopantetheinyl transferase ffp (Bacillus subtilis), Q9F4F7 | Biochemical Sfp PPTase activity, qHTS | Potency, µM, for inactives: largest response in the series, negative = inhibition, actives largely listed as inhibitors | 310,000 compounds, 3.5% hits | AID 1490, 2009;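 note: the enzyme is Sfp with the accession as filed and its product quenches rhodamine fluorescence; 0% = enzyme reaction without inhibitor and -100% = no enzyme wells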
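Reaction rates are the 30-min fluorescence difference (ex 525, em 598 nm) in wells containing 15 nM Sfp, 5 uM rhodamine-CoA and 12.5 uM BHQ-2-YbbR at pH 7.6 with 10 mM MgCl2.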
BAZ2B inh: qHTS Assay for Inhibitors of BAZ2B; AlphaScreen BAZ2B-H3K14Ac peptide displacement; 360,000 compounds, 4.4% hits; Bromodomain adjacent to zinc finger domain protein 2B (Homo sapiens), Q9UIF8; AID 504333, 2011; Potency, µM (titrated, usually from 114 µM), inactives show at the highest dose activity change, negative = inhibition, actives largely listed as inhibitors; note: % is set by controls: 0 for no effect and ±100 for the full control effect; nearly all actives have a fitted effect of over 60% in size
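Multi-concentration screen (max 110 uM) measuring displacement of acetylated histone H3 peptide from BAZ2B by AlphaScreen, using 50 nM protein, 50 nM peptide and 10 ug/mL streptavidin donor plus Ni-chelate acceptor beads.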
G9a block: qHTS Assay for Inhibitors of Histone Lysine Methyltransferase G9a | Histone-lysine N-methyltransferase EHMT2 (Homo sapiens), Q96KQ7 | G9a H3K9 monomethylation, AlphaScreen, 2 h | Potency, µM (highest dose often 102 µM), for the others: at the highest dose activity, negative = inhibition, hits mostly inhibitors | 350,000 compounds, 8.8% hits | AID 504332, 2011; note: % is set by controls: 0 for no effect and ±100 for the full control effect; nearly all actives have a fitted effect of over 75% in size
Target sequence (Q96KQ7 913-1193 limits assumed): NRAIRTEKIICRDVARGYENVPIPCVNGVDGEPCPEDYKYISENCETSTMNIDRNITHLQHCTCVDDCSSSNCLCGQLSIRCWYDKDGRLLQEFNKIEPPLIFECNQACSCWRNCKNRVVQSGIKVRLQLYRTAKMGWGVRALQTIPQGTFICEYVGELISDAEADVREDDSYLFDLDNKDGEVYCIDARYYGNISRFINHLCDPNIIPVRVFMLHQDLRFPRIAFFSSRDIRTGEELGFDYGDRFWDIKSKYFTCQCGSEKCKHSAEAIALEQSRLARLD
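AlphaScreen detection with an anti-monomethyl H3K9 antibody quantified product after a 2 h room-temperature reaction containing 500 nM biotinylated H3K9 peptide, 20 µM SAM and 20 nM enzyme, which had been preincubated 15 min with compound.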
* = called active by the depositor; ? = inconclusive; · = no result given; [ ] = another dose, or the depositor's remark. Compounds with a hit are over-represented: about 12% of the library has one in this group of screens. Calls come from the whole dose curve; as a rule, active = well fitted curve in the direction sought with a large enough effect; inconclusive = small, poorly fitted or top-dose-only effect, or another doubt; inactive = no such curve, though single readings can be large; an effect the other way counts as inactive or inconclusive. Potency is the fitted concentration of half-maximal effect.

SMILES	JMJD2A Tudor	L3MBTL1 block	HP1b binding inh	Sfp inh	BAZ2B inh	G9a block
CC(C)C(=O)N(c1ccc2oc(=O)sc2c1)S(=O)(=O)c1cccs1	-26%	-6%	27%	?	-36%	35µM*
Cc1ccc(C)c(CSc2nnc3[nH]c(=O)cc(-c4ccccc4)n23)c1	-16%	·	40%	·	3%	0%[59 µM]
CN1CCN(C2=Cc3ccccc3Sc3cc(F)c(F)cc32)CC1	?	-5%	?	79µM*	45µM*	?
CN1C(C(=O)NC(C)(C)C)=CC(c2ccc3c(c2)OCO3)=NS1(=O)=O	-6%	·	59%	·	2%	?
CC(Oc1ccc(F)cc1)C(=O)Nc1cccc(-c2nn[nH]n2)c1 (stereo not drawn)	-23%	·	0%	32µM*	-17%	25µM*
CC(=O)c1cccc(OCc2cc(C(=O)N3C[C@@H](C)O[C@@H](C)C3)no2)c1	-10%	·	56%	3%	-18%	45µM*
CCCc1[nH]n(-c2ccc([N+](=O)[O-])cc2)c(=O)c1C(C)=NCc1ccncc1	?	·	-8%	-3%	-29%	35µM*
Cc1ccc(S(=O)(=O)NNC(=O)c2ccccc2O)cc1	3.2µM*	-7%	4%	4%	1%	-9%[59 µM]
C/C(=N\NC(=O)c1nnn(-c2nonc2N)c1CN(C)c1ccccc1)c1ccc(O)cc1	-14%	·	29%	1%	-6%	1%
CCOC(=O)C1CCC(CN(Cc2cccc(Br)c2)S(=O)(=O)c2ccc(Cl)cc2)CC1 (stereo not drawn)	-5%	·	52%	·	12%	10%[59 µM]
Cc1ccccc1NC(=O)CSc1ccc(-c2cccnc2)nn1	-21%	·	12%	11%	2%	-8%
Cc1ccc(C)c(NC(=O)Cn2cc(S(=O)(=O)Cc3cccc(Cl)c3)c3ccccc32)c1	-5%	·	19%	·	0%	5%[59 µM]
Cc1ccccc1NC(=O)CN1C(=S)NC(C)(C)CC1C (stereo not drawn)	-3%	-2%	-9%	-3%	4%	18µM*
Cc1ccccc1-n1nc2c(c1NC(=O)c1cccc(F)c1)CS(=O)C2 (stereo not drawn)	-10%	·	54%	5%	9%	50µM*
Cc1ccnc(NC(c2ccccc2F)c2ccc3cccnc3c2O)c1 (stereo not drawn)	13µM*	·	7%	·	25µM*	?
O=C(CSc1nnc(-c2cccnc2)n1Cc1ccco1)Nc1cccc(O)c1	-14%	·	8%	24%	-4%	?
COc1ccc(OC)c2sc(NC(=O)c3ccc(S(=O)(=O)N4CCCC4)cc3)nc12	-6%	·	50%[57 µM]	·	28%	-5%[59 µM]
CCCCN(C)C(=O)c1nc2ccccn2c1CN1CCC[C@H]1C(=O)OC	40µM*	-12%	-9%	10%	-14%	10%
Cc1c(CCC(=O)O)c(=O)oc2c(C)c3occ(-c4ccc(Cl)cc4)c3cc12	?	·	?	-29%	56µM*	?
O=C(NCCc1ccccc1)c1ccc2c(c1)N(Cc1ccccc1Cl)C(=O)c1ccccc1S2	-14%	·	26%	·	2%	-25%[59 µM]
CCCCc1nc2c(c3c1C[C@H](C)OC3)CN(S(=O)(=O)c1ccc(C)cc1)CC2	·	·	·	-10%	·	·
COc1ccccc1C(=O)NC(CCSC)C(=O)NCCCSc1ccccc1 (stereo not drawn)	-34%	-24%	-12%	·	?	56µM*
CN(C)NC(=S)NC1(C)CCS(=O)(=O)C1 (stereo not drawn)	-13%	4%	11%	89µM*	?	-132%[59 µM]
CNC(=O)c1cc(Cl)c(OC)c(OC)c1	-35%	-6%	?	45µM*	-1%	7.9µM*
Cc1ccccc1Cn1c(=O)n(CC2CCC(C(=O)N3CCC(C)CC3)CC2)c(=O)c2sccc21 (stereo not drawn)	-27%	·	31%	·	?	-2%[59 µM]
SMILES	JMJD2A Tudor	L3MBTL1 block	HP1b binding inh	Sfp inh	BAZ2B inh	G9a block
COc1ccc(N2CCN(C(=O)c3ccc(S(=O)(=O)N4CCOCC4)cc3)CC2)cc1	-27%	-2%	-17%	9%	-28%	8.9µM*
Cc1cc(C)c(NC(=O)CSc2ccc(-c3cccnc3)nn2)c(C)c1	-20%	·	31%	56µM*	-2%	25%
Cc1c(C(=O)N2CCC(C)CC2)c(S(=O)(=O)Nc2cccc(C#N)c2)c(C)n1C	-18%	·	7%	·	-20%	14%[59 µM]
CN(C(=O)COC(=O)Cn1c(C(F)(F)F)nc2ccccc21)c1c(N)n(Cc2ccccc2)c(=O)[nH]c1=O	-1%	·	18%	-3%	-4%	·
O=C(CCl)N1N=C(c2ccco2)CC1c1cccs1 (stereo not drawn)	-18%	-10%	16%	28µM*	-5%	10µM*
O=C(Cn1c(=O)n(Cc2ccc3c(c2)OCO3)c(=O)c2ccc(C(=O)NC3CCCCC3)cc21)Nc1ccccc1F	7%	·	18%	·	2%	4%[59 µM]
COc1ccccc1-c1nc2c(c(SCc3cc(C)ccc3C)n1)Cc1c(CO)cnc(C)c1O2	-22%	·	24%	·	-15%	-37%[59 µM]
CC(C)CN1CCC(CN2CCNC(=O)C2=O)CC1	-26%	·	17%	·	·	·
CCOc1ccccc1NC(=O)C1CCCN(S(=O)(=O)c2cccs2)C1 (stereo not drawn)	-5%	·	30%	·	2%	-2%[59 µM]
CCCC(=O)Nc1nc2c(s1)CC(C(C)(C)C)CC2 (stereo not drawn)	-5%	·	35%	·	4%	-12%[59 µM]
Cc1c(OCc2nn[nH]n2)ccc2c3c(c(=O)oc12)CCCC3	-25%	-2%	14%	10%	-1%	71µM*
Cc1c(C(=O)N(Cc2ccc(N(C)C)cc2)CC2CCCO2)oc2ccc(Cl)cc12 (stereo not drawn)	13µM*	·	?	·	10µM*	11µM*
Cc1c(-c2ccccc2)n(-c2ccccc2O)c2nc3c(c(=O)n(C)c(=O)n3C)n12	-17%	·	18%	·	-11%	-3%[59 µM]
CC1=C(C(=O)Nc2ccccc2)C(c2ccco2)C(C#N)=C(SCC(=O)OC(C)C)N1 (stereo not drawn)	-10%	-2%	32%	6%	·	-15%[59 µM]
CC(C)C[C@H](NC(=O)[C@H](CO)NC(=O)CNC(=O)[C@H](CCCCN)NC(=O)[C@H](CCCN=C(N)N)NC(=O)[C@H](C)NC(=O)[C@H](Cc1ccccc1)NC(=O)[C@@H](N)CCCN=C(N)N)C(=O)N[C@@H](CCCN=C(N)N)C(=O)N[C@@H](CCC(N)=O)C(=O)N[C@@H](CCCCN)C(=O)N[C@@H](CC(N)=O)C(=O)N[C@H](C(=O)O)C(C)C	·	·	·	11%	·	·
Cc1ccc(-c2nc(S(=O)(=O)c3ccc(F)cc3)c(N3CCN(c4ccccc4)CC3)o2)cc1	-17%	·	-1%	·	?	-17%[59 µM]
CCOC(=O)c1ccc(N2CCN(c3cccc(Cl)c3)CC2)c(NC(=O)Nc2ccc(OC)cc2OC)c1	-31%	·	14%	·	-12%	-20%[59 µM]
COc1ccccc1N1CSC2=C(C#N)C(c3ccc(SC)cc3)CC(=O)N2C1 (stereo not drawn)	18µM*	22µM*	22µM*	3.5µM*	50µM*	2.2µM*
N/C(=N\OC(=O)COc1ccc2ccccc2c1)c1ccccn1	?	11%	14%	89µM*	6%	2%[0.501 µM]
CCOC(=O)CNc1ncnc2c1nnn2C	9%	·	15%	·	2%	1%[59 µM]
CCN1CCN(c2ccc(N=Cc3ccccc3O)cc2)CC1	-6%	-3%	18%	18%	-32%	50µM*
